{"source": "PubChem BioAssay (NCI)", "note": "Several values for one entry are separate records, joined by “and”; a condition that tells them apart may be missing. Identical values can stand only once. About 83,000 compounds went through this panel and 20% of them were active in at least one assay; those are over-represented in the sample as a whole.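 In brief: 96-well plates, 48 h treatment, single concentration, percent growth endpoint.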 Activity calls are given as the source filed them. The calls were made as follows: active = growth percent below 10; inactive = the rest.", "data": [{"test_system": "COLO 205 colon", "assay": "NCI-60 one-dose screen, 48 h (100 = growth as untreated, 0 = no growth, -100 = all killed)", "settings": "10 µM unless noted", "values": [{"compound": "Oc1ccc(/C=N/NC(=S)Nc2ccccc2)nc1", "growth": "24.4% (inactive)"}, {"compound": "COc1ccccc1OC(=O)Oc1ccccc1OC", "growth": "123% (inactive) and 104% (inactive)"}, {"compound": "O=C1C=CC(=O)N1C1c2ccccc2-c2ccccc21", "growth": "20% (inactive)"}, {"compound": "O=C(CC1(O)C(=O)Nc2c(Cl)ccc(Cl)c21)c1ccc(Cl)cc1Cl", "note": "(stereo not drawn)", "growth": "97.5% (inactive)"}, {"compound": "Cc1cc2nc(CS)[nH]c2cc1C", "growth": "90.3% (inactive)"}, {"compound": "O=C(Nc1cccc(Br)c1)Oc1ccc(Cl)c2cccnc12", "growth": "55.8% [100 µM] (inactive)"}, {"compound": "CN(C)c1ccc(N=Nc2cccc3ccccc23)cc1", "growth": "87.2% (inactive)"}, {"compound": "O=[N+]([O-])c1ccc(N=Nc2ccc(O)cc2O)cc1", "growth": "41.4% (inactive)"}, {"compound": "CC(C)(C)CC(C)(C)c1ccc(OCCSC(=N)N)cc1", "growth": "-76.9% (active)"}, {"compound": "CCCCCCCCCCCCCCCC[N+](C)(CCO)Cc1cnc[nH]1", "note": "(stereo not drawn)", "growth": "-100% (active)"}, {"compound": "Nc1nc(N)c2nc(CNc3ccc(C(=O)NC(CCC(=O)O)C(=O)O)cc3)cnc2n1", "note": "(stereo not drawn)", "growth": "56.1% (inactive) and 32.8% (inactive)"}, {"compound": "Cc1ccc2c(ccc3c[n+]4c5ccccc5ccc4n32)c1", "growth": "-34.2% (active)"}, {"compound": "CN(Cc1cnc2nc(N)nc(N)c2n1)c1ccc(C(=O)NC(CCC(=O)O)C(=O)O)cc1", "note": "(stereo not drawn)", "growth": "58.5% (inactive)"}, {"compound": "NC(=S)N/N=C\\c1nccc2c(C(F)(F)C(F)(F)C(F)(F)F)cccc12", "growth": "16.5% (inactive)"}, {"compound": "CCC(CC)COC(=O)c1ccc(O)c(O)c1", "growth": "95.7% (inactive)"}, {"compound": "O=C(/C=C/C=C/c1ccccc1)c1ccco1", "growth": "103% (inactive)"}, {"compound": "C/C=C1\\SC(=S)NC1=O", "growth": "104% (inactive)"}, {"compound": "O=C(/C=C\\c1cc(Br)ccc1O)/C=C/c1cc(Br)ccc1O", "growth": "-70.6% (active)"}, {"compound": "O=Nc1ccccc1N=O", "growth": "83.4% (inactive)"}, {"compound": "COC(=O)Nc1nc2ccc(C(=O)c3ccccc3)cc2[nH]1", "growth": "0.824% (active) and -17.1% (active) and -22.8% (active)"}, {"compound": "CCCCCC(CCCCC)C(=O)O", "growth": "102% (inactive)"}, {"compound": "Oc1c(Br)c(Br)c(O)c(Br)c1Br", "growth": "-34.4% (active)"}, {"compound": "CCCCCCCCCCCCCCCCOP(=O)([O-])OCC[N+](C)(C)C", "growth": "10.6% (inactive)"}, {"compound": "CC1SC(=S)N(c2ccc(Cl)cc2)C1=O", "note": "(stereo not drawn)", "growth": "124% (inactive) and 107% (inactive)"}, {"compound": "Cc1ccc2nc(-[n+]3cc4ccccc4cc3C)ccc2c1", "growth": "-11.8% (active)"}, {"compound": "O=C(Nc1ccccc1)Oc1c(Cl)c(Cl)c(Cl)c(Cl)c1Cl", "growth": "97.9% (inactive) and 106% (inactive)"}, {"compound": "NC(=O)/C=C/C(=O)c1c(Cl)cccc1Cl", "growth": "-89.6% (active)"}, {"compound": "S=C(N/N=C/c1ccccn1)Nc1ccccn1", "growth": "9.1% (active)"}, {"compound": "CC1=CC(O)C2CC1C2(C)C", "note": "(stereo not drawn)", "growth": "94.5% (inactive) and 112% (inactive)"}, {"compound": "Cc1ccnc2c1ccc1c(C)ccnc12", "growth": "4.27% (active)"}, {"compound": "O=C(Oc1cccc2cccnc12)c1ccccc1", "growth": "84.8% (inactive) and 106% (inactive)"}, {"compound": "CC1(C)CC([P+](c2ccccc2)(c2ccccc2)c2ccccc2)=NN1", "growth": "-49.9% (active)"}, {"compound": "CCCCCCCCCCCCCCCCN(CC)CC", "growth": "-62.5% (active)"}]}]}
